Where “and” joins values, the source holds several entries; their conditions need not be identical. Identical values can stand only once. Inconclusive results are not listed. More than one record can exist for a structure, and the calls need not agree. Calls of active or inactive are those of the source. The calls were made as follows: active = hit-call score of the fitted dose curve at least 0.9, where 1 is the maximum; inconclusive = response in the unintended direction; inactive = score below 0.9.

The nature of the assay: ATG_XTT_Cytotoxicity: Cytotoxicity Assessment in the Attagene TRANS-FACTORIAL HepG2 Assay (AID 2283584).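 As to AC50: cells exposed to compound for 24 h before reading; active means loss of viability signal versus DMSO baseline.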 On the procedure:
ATG_XTT_Cytotoxicity is a cell-based, single-readout assay that uses HepG2, a human liver cell line, with measurements taken at 24 hours after chemical dosing in a 24-well plate.ATG_XTT_Cytotoxicity is one of one assay component(s) measured or calculated from the ATG_XTT_Cytotoxicity assay. It is designed to make measurements of cell number, a form of viability reporter, as detected with […] signals by XTT cytotoxicity assay technology.Data from the assay component ATG_XTT_Cytotoxicity was analyzed into 1 assay endpoint. This assay endpoint, ATG_XTT_Cytotoxicity, was analyzed in the positive analysis fitting direction relative to DMSO as the negative control and baseline of activity. Using a type of viability reporter, loss-of-signal activity can be used to understand changes in the viability. Furthermore, this assay endpoint can be referred to as a primary readout, because the performed assay has only produced 1 assay endpoint. To generalize the intended target to other relatable targets, this assay endpoint is annotated to the cell cycle intended target family, where the subfamily is cytotoxicity.
Human liver HepG2 cells are transiently transfected with multiple reporter transcription units (MRTUs) in 6-well plates using FuGene 6 reagent (Roche; 3 ml FuGene/1 mg DNA). The MRTU constructs are regulated by a cis-regulating element (promoter). […] A major difference between the CIS and TRANS system is that in CIS activities of endogenous TFs are measured, whereas the TRANS assay evaluates changes in activities of exogenous, chimeric NR-Gal4 proteins. […] At the end of 24 hour incubation, total RNA was isolated using TriZol reagent (Invitrogen). The isolated RNA is then reverse-transcribed using oligo(dT) primer and Mo-MLV reverse transcriptase (Invitrogen) with DNAse I (Ambion) treatment for 30 min. The one-tenth of the produced cDNA was amplified by PCR using Taq DNA polymerase (Invitrogen) and two reporter sequence-specific primers. The PCR products were fluorescently labeled by primer extension with 6-arboxyfluorescein (6-FAM) 5'-labeled reporter sequence-specific primer (2 min at 95 C, 20 s at 68 C and 10 min at 72 C) and these products were digested with 5U of HpaI (New England Biolabs) for 2h at 37 C. The fragments were purified using Qiaquick PCR columns (Qiagen), analyzed on an ABI 3130xL genetic analyzer (Applied Biosystems) with peak positions identified by using a set of X-rhodamine (ROX)-labeled MapMarker1000 molecular weight standards (BioVentures). The raw capillary electrophoresis data was processed using Attagraph software (Attagene).
As for `N[C@@H](Cc1cc(I)c(Oc2cc(I)c(O)c(I)c2)c(I)c1)C(=O)O`, the compound was called inactive. Same read-out and setting: in the case of `C=CC(=O)OCCCC` it was “inactive”; in that of `CCN(CCN)c1cccc(C)c1`, “inactive”. Same read-out and setting: in the case of `Oc1ccc2cc(SSc3ccc4cc(O)ccc4c3)ccc2c1` it was “inactive”; in that of `C1CCOC1`, “inactive”.

Take `CCCCCc1ccco1`: the call was inactive. On the same count and under the same terms, to `C/C=C(\C)C(=O)OCCc1ccccc1` belongs “inactive”; to `C[C@H](CCC(=O)NCC(=O)O)[C@H]1CC[C@H]2[C@@H]3[C@H](O)C[C@@H]4C[C@H](O)CC[C@]4(C)[C@H]3C[C@H](O)[C@]12C`, “inactive”. On the same count and under the same terms, to `O=C1OC(=O)c2c(Cl)c(Cl)c(Cl)c(Cl)c21` belongs “inactive”; to `C=C(C)C(=O)OCC(CC)(COC(=O)C(=C)C)COC(=O)C(=C)C`, “inactive”. Same read-out and setting: in the case of `CCc1ccc(O)c(OC)c1` it was “inactive”; in that of `CC1(C)O[C@@H]2[C@@H](CO[C@@]3(COS(N)(=O)=O)OC(C)(C)O[C@@H]23)O1`, “inactive”. With `CN(C)c1ccncc1`, the call was inactive. Still for that read-out and setting: to `C=C[Si]1(C)O[Si](C)(C=C)O[Si](C)(C=C)O[Si](C)(C=C)O1` (stereo not given) belongs “inactive”. In the case of `CCN(CCC#N)c1ccc(N=Nc2ccc([N+](=O)[O-])cc2)cc1`, the compound was called inactive. On the same count and under the same terms, in the case of `CCOC(=O)c1ccc(N)cc1` it was “inactive”. Turning to `COCCOC(=O)c1ccccc1C(=O)OCCOC`, the call was inactive.

Consider `CCN(CC)C(=O)N(CC)CC`, for which the result was inactive.

Turning to `C[Si](C)(C)O[Si](C)(C)C`, the outcome was inactive.

Consider `COc1ccccc1[N+](=O)[O-]`, for which the compound was called inactive. Same read-out and setting: in the case of `CN(c1nccc(=O)[nH]1)C1CCN(c2nc3ccccc3n2Cc2ccc(F)cc2)CC1` it was “inactive”; in that of `CCCCCCC(=O)c1ccccc1`, “inactive”.

As for `CCCC(C)C(O)CC` (stereo not given), the compound was classed as inactive. Same read-out and setting: in the case of `COc1ccc(N=Nc2cc(C)c(N=Nc3ccc(S(=O)(=O)O)cc3)cc2OC)cc1` it was “inactive”; in that of `C=C1CC[C@H](O)C/C1=C/C=C1\CCC[C@]2(C)[C@@H]([C@H](C)/C=C/[C@H](C)C(C)C)CC[C@@H]12`, “inactive”; in that of `NC1CCCCC1N` (stereo not given), “inactive”. Same read-out and setting: in the case of `CC(=O)NCCO` it was “inactive”. For `Clc1ccc(C(c2ccccc2Cl)C(Cl)Cl)cc1` (stereo not given), the AC50 (as a rule, the midpoint of the concentration-response curve, whichever way the signal moves) was 148 µM (active) and the compound was classed as inactive. As to `CCCOC(=O)c1c(Cl)c(Cl)c(Cl)c(Cl)c1C(=O)OCCC`, the outcome was inactive.

In the case of `O=C(O)CCCCCCCCC(=O)O`, the result was inactive. As to `O=C1c2ccccc2C(=O)c2c(O)ccc(O)c21`, the call was inactive.

With `C=CCOC(=O)CCCCCC`, the compound was called inactive. Regarding `CC(C)CC(C)CC(O)CC(C)C` (stereo not given), the compound was classed as inactive.

`C=Cc1ccncc1`: the call was inactive. Regarding `CCCCC(CC)COC(=O)c1ccc(O)cc1` (stereo not given), the AC50 is 100 µM (active) and 121 µM (active).

On to `CCCCCCCCCCCCN1CCCCCC1=O`, for which the AC50 is 29.9 µM (active). As for `CC1CC(O)CC(C)(C)C1` (stereo not given), the compound was classed as inactive.

In the case of `[O-]n1ccccc1=S.[O-]n1ccccc1=S.[Zn+2]`, the AC50 is 2.87 µM (active). Turning to `Cc1[nH]c(=O)c(C#N)cc1-c1ccncc1`, the compound was called inactive.

Source of the values: PubChem BioAssay (EPA / NIEHS).
